About 3,700 (1.2%) of roughly 300,000 compounds were called active. Roughly 20% stayed inconclusive and do not appear here. What follows is part of a selection rich in actives, with near analogues and random picks from the rest. Unmarked numbers belong to inactive results. Calls come from the whole dose curve; tested in HEK293 cells.
Test: qHTS for Inhibitors of binding or entry into cells for Lassa Virus; note: nearly all actives have a fitted effect of over 50% in size
Settings: Lassa virus pseudotype entry inhibition, cell reporter; series mostly up to 37.9 µM; activity change, negative = inhibition: at the top concentration
% is set by controls: 0 for no effect and ±100 for the full control effect; potency is the fitted concentration of half-maximal effect.

SMILES	activity change, negative = inhibition	Potency
COc1ccc(C/C(N)=N/OC(=O)c2ccco2)cc1OC	21.5%	–
COc1ccc(N=C2C=CC(=O)O2)cc1	9.08% [at 46.1 µM]	–
COc1ccc(-c2csc(NC(=O)c3ccc(N4C(=O)CCC4=O)cc3)n2)cc1OC	0.29%	–
Cc1cccnc1CCNC(=O)C1CCC(=O)N(Cc2cccc(F)c2)C1 (stereo not given)	-1.79%	–
CN(C)CCCNC(=S)NCc1ccc(Cl)cc1	4.48%	–
Nc1ncnc2c1cnn2C1CC(O)C(CO)O1 (stereo not given)	-5.6% [at 46.1 µM]	–
COc1ccc(C(=O)Nc2ccccc2C(=O)N/N=C/c2ccc(O)c(OC)c2)cc1	–	0.355 µM (active)
CCOc1ccccc1/C=N/Nc1nc2ccccc2o1	-2.18%	–
CN(c1ccccc1)S(=O)(=O)c1cccc(NC(=O)Cc2ccc(Cl)cc2)c1	–	8.91 µM (active)
CC(Nc1nc(N2CCOCC2)nc2ccccc12)c1ccccc1 (stereo not given)	-28.7%	–
Oc1ccc(Cl)cc1/C=N/c1nc2ccccc2[nH]1	-23.6% [at 14.3 µM]	–
COc1cc(Nc2nccc(-c3cnn4ncccc34)n2)cc(OC)c1	–	2.5 µM (active)
COC(=O)c1cnc(N2CCN(c3ccccc3OC)CC2)c2ccccc12	-11.8% [at 46.1 µM]	–
O=c1[nH]c(NCCO)nnc1Cc1ccc(Cl)cc1	4.68%	–
CC1(C(=O)N/N=C/c2cc3c(cc2Br)OCO3)CC1(Br)Br (stereo not given)	-0.778%	–
O=C(Cc1ccc(Br)cc1)N1CCN(c2ccccn2)CC1	4.49%	–
CC/C(C)=N/Nc1nc2sc3c(c2c(=O)[nH]1)CC(C)(C)OC3	–	5.01 µM (active)
O=C(COc1ccc2oc3c(c2c1)CCCC3)Nc1ccccn1	-23.4%	–
COc1cccc(NC(=O)CC2C(=O)NCCN2C(=S)Nc2ccc(F)cc2)c1 (stereo not given)	0.0127%	–
CS(=O)(=O)Nc1ccc(C2=NN(S(C)(=O)=O)C(c3cccs3)C2)cc1 (stereo not given)	-10.6%	–
COc1ccc(-c2csc(NC(=O)CCCc3cccs3)n2)cc1	18%	–
O=C(CSc1nnc(COc2ccc(Cl)cc2)n1Cc1ccco1)N1CCNC1=O	-12.1%	–
O=C(Nc1ccccc1Cl)O/N=C(/c1ccccc1)c1ccccn1	-5.93%	–
O=C(CCNC(=O)c1ccc(Br)cc1)Nc1cccc(S(=O)(=O)N2CCCCC2)c1	-10.2%	–
CN(N)c1nc(N2CCCC2)nc(N2CCCC2)n1	3.32%	–

SMILES	activity change, negative = inhibition	Potency
O=C(Nc1c[nH]c(=O)[nH]c1=O)OCc1ccccc1	25% [at 46.1 µM]	–
CCC/C=C(\CCC)C(NC(=O)Cc1ccccc1)c1ccc(C(=O)OC)cc1 (stereo not given)	–	6.51 µM (active)
Cc1ccc(N(C(=O)c2sc(C)nc2C)C(C(=O)NC(C)(C)C)c2ccncc2)cc1 (stereo not given)	-13.5%	–
CCN(CC)S(=O)(=O)c1ccc(N(C)Cc2ccc(C(F)(F)F)cc2)nc1	–	4.47 µM (active)
NC(=O)Cc1nc2scc(-c3ccc(Cl)cc3)c2c(=O)[nH]1	-28.5% [at 46.1 µM]	–
Cc1cc(C2=NNC(=Nc3ccc(S(=O)(=O)N4CCOCC4)cc3)SC2)c(C)n1CC1CCCO1 (stereo not given)	0.163% [at 46.1 µM]	–
COc1ccc(COC(=O)N/N=C(\C)CC(=O)Nc2ccc(Cl)cc2)cc1	–	0.141 µM (active)
O=C(CCc1ccccc1Cl)Nc1ccc(S(=O)(=O)Nc2nccs2)cc1	-5.82%	–
COc1ccc(NS(=O)(=O)c2ccc(N3CCOCC3)c(NC(=O)/C=C/C(=O)O)c2)cc1	0.984%	–
COc1ccc2nc(/N=C(\N)NC(=O)Nc3ccccc3)nc(C)c2c1	5.9%	–
NC(=O)c1ccccc1N(Cc1ccccc1)S(=O)(=O)c1ccccc1	-13.9% [at 46.1 µM]	–
COc1ccc(Cn2c(C(=O)O)c(CNCCc3cccs3)c3ccc(OC)cc32)cc1	-13.2% [at 46.1 µM]	–
CCCOc1ccc(C(=O)C(CCC(CNCC)C(=O)c2ccc(OCCC)cc2)CNCC)cc1 (stereo not given)	–	13 µM (active)
CC(OC(=O)c1ccc(Cl)cc1O)C(=O)NCCC1=CCCCC1 (stereo not given)	2.74%	–
CN1CCN(c2ccc(S(=O)(=O)Nc3ccccc3)cc2[N+](=O)[O-])CC1	-6.99%	–
Cc1ccc(S(=O)(=O)NC(=O)Nc2nc(-c3ccc(F)c(F)c3)cs2)cc1	10.2%	–
Cc1ccc(S(=O)(=O)NCCC(=O)OCC(=O)N(C)c2ccccc2)cc1	6.99% [at 46.1 µM]	–
O=C(CSc1nncs1)NC1CCCc2ccccc21 (stereo not given)	14% [at 46.1 µM]	–
O=C(COc1ccccc1Cl)Nc1ccc2nc(SCC(=O)N3CCCC3)sc2c1	-3.61% [at 46.1 µM]	–
O=C(NNC(=O)c1ccc(-c2ccccc2)cc1)Nc1ccccc1	11.5% [at 46.1 µM]	–
CCC(=O)/C(=C(/O)c1ccccc1)c1nc2ccccc2[nH]1	-7.18% [at 46.1 µM]	–
Fc1ccc(N2CCN(Cc3ccc4c(c3)OCO4)CC2)cc1	-16.6% [at 14.3 µM]	–
CC(C)CC(=O)NC(=S)NCc1ccccc1	-2.95%	–
COc1ccc(/C=N/NC(=O)c2cc(-c3cccc(C)c3)nc3ccccc23)cc1O	–	7.08 µM (active)
O=c1c2c(nc3nc[nH]n13)CCC2	9.91%	–

SMILES	activity change, negative = inhibition	Potency
O=C(Nc1nc2ccccc2s1)c1ccc2c(c1)OCO2	–	2.51 µM (active)
O=C(NCCCN1CCCC1=O)C(=O)NCC1OCCN1S(=O)(=O)c1ccc(Br)cc1 (stereo not given)	12.8%	–
C=CCn1cc(C(=O)NCc2ccc(Cl)cc2)c(=O)c2cc(S(=O)(=O)N(CC)CC)ccc21	–	0.398 µM (active)
CC1CN/C(=C\C(=O)c2ccc(Br)cc2)C(=O)N1 (stereo not given)	–	8.2 µM (active)
CCOc1cc(N2CCOCC2)c(OCC)cc1NC(=O)COc1cccc(Cl)c1	-6.69%	–
CC(=O)c1ccc(OC(NC(=O)Cc2ccccc2)C(Cl)(Cl)Cl)cc1 (stereo not given)	-2.01%	–
COc1cc(/C=C2\SC(=S)N(Nc3ncc(C(F)(F)F)cc3Cl)C2=O)cc(OC)c1OC	-0.887%	–
OCc1ccc(-c2ccccc2)c(-c2ccccc2)c1	27.3% [at 46.1 µM]	–
COc1ccc(C(=O)N2CCN(c3ccc(C(C)=O)cc3F)CC2)cc1S(=O)(=O)NC1CC1	-10.2%	–
CC(C)c1nc2sc3c(c2c(=O)n1N)CC(C)(C)OC3	4.95% [at 46.1 µM]	–
CC(=O)Nc1ccn(Cc2c(F)cccc2Cl)n1	23.3%	–
Cc1ccc(CNC(=O)c2c(-c3ccccc3)noc2C)cc1	16.7% [at 46.1 µM]	–
O=C(N/N=C/c1ccc(OC(=O)c2ccccc2Cl)cc1)c1ccc(O)cc1	-2.38%	–
C=CCN(CC=C)S(=O)(=O)c1ccc(C(=O)Nc2sc3c(c2C(N)=O)CCCCC3)cc1	-29.3%	–
Cc1nnc(SCC(=O)NCc2ccccc2)s1	-1.56%	–
COc1cccc2c1C(=O)c1c(O)c3c(c(O)c1C2=O)CC(O)(C(C)=NNC(=O)c1ccc(Cl)c(Cl)c1)CC3OC1CC(N)C(O)C(C)O1 (stereo not given)	–	0.398 µM (active)
Cc1ccc(-c2nnc(-c3ccc(NC(=O)c4cccs4)cc3)o2)cc1	–	7.3 µM (active)
CC(C)c1cc(N=O)cc(C(C)C)c1O	0.0792%	–
O=C(Nc1ccn(Cc2ccccc2)n1)c1n[nH]c([N+](=O)[O-])c1Cl	–	7.31 µM (active)
O=C(CCNC(=O)c1ccccc1Cl)NN=Cc1ccco1	8.83%	–
CCOc1ccc(C(=O)NCC(=O)N2CCCCCCC2)cc1OCC	-15.1%	–
O=C(CNC(=O)c1ccccc1Br)NCCSc1ccc(Br)cc1	-7.68%	–
CCN(CC)CCN(C(=O)c1ccc(S(=O)(=O)N2CCOCC2)cc1)c1nc2cc3c(cc2s1)OCCO3	1.98%	–
COc1ccc(C(C(=O)NC2CCCCC2)N(C(=O)CCl)c2ccccc2Cl)cc1 (stereo not given)	-0.988%	–
COc1ccc(N(CC(=O)Nc2cc(OC)cc(OC)c2)S(=O)(=O)c2c(C)n[nH]c2C)cc1	-22.8% [at 46.1 µM]	–

SMILES	activity change, negative = inhibition	Potency
COc1cc(N)c(Cl)cc1C(=O)OCC(=O)c1ccc2c(c1)NC(=O)CO2	18.6%	–
Cc1ccc(-c2nn(-c3ccc(F)cc3)cc2C(=O)NCC(c2cccs2)N2CCOCC2)cc1 (stereo not given)	-4.1%	–
O=C(Nc1ccc(Cl)c(Cl)c1)c1ccccc1NC(=O)C1CC=CCC1C(=O)O (stereo not given)	16.9% [at 46.1 µM]	–
CCOc1cc(C(=O)NCCc2csc3nc(-c4ccc(C)cc4)nn23)cc(OCC)c1OCC	12.3% [at 46.1 µM]	–
CCOc1nc(-c2ccc(OC)cc2)ccc1-c1noc(-c2cc(OC)c(OC)c(OC)c2)n1	3.47%	–
Cc1noc(C)c1/C=N/Nc1ccc2ccccc2n1	-25.4%	–
O=C(CCCn1c(=O)c2cccn2c2cccnc21)NCc1ccc(F)cc1	16.8% [at 46.1 µM]	–
Cc1cc(C(=O)N/N=C/c2ccccn2)c2ccccc2n1	-2.77% [at 46.1 µM]	–
O=C(/C=C/c1ccccc1)c1ccccc1O	-11.3%	–
O=C(Nc1cccc(Br)c1)C1CC(=O)N(C2CCCC2)C1 (stereo not given)	-5.96%	–
Cc1ccc(OCc2cc(C(=O)N(C)CCn3ccnc3C)no2)cc1C	-3.12%	–
Cc1ccc(S(=O)(=O)c2nc(-c3cccs3)oc2NCc2cccnc2)cc1	2.99%	–
CN(C)C(CNC(=O)c1cc2ccccc2o1)c1ccccc1 (stereo not given)	1.37%	–
COc1cccc(C(=O)OCc2cc(=O)oc3c(C)c(C)ccc23)c1OC	1.76%	–
O=C(Cc1ccccc1Cl)N1CCOCC1	3.06% [at 46.1 µM]	–
C=CCn1c(=N)n(CC(O)COc2ccc(OC)cc2)c2ccccc21 (stereo not given)	-1.13%	–
COc1cccc(/C(C)=N/Nc2ncc(Cl)cc2Cl)c1	15.6%	–
O=C(Cn1c(-c2cccs2)cc2ccccc21)NCCc1ccc(Cl)cc1	8.67% [at 46.1 µM]	–
COc1ccc(C(C(=O)NC2CCCCC2)N(C(=O)c2snc(C(N)=O)c2N)c2ccccc2OC)cc1 (stereo not given)	–	10 µM (active)
COc1ccc(OC)c(Cc2cnc3nc(N)nc(N)c3c2C)c1	–	0.251 µM (active)
Cc1cccc(N2CCN(C(=O)CCn3c(=O)c4cccn4c4cccnc43)CC2C)c1 (stereo not given)	–	7.94 µM (active)
Cc1ccc(-c2csc(NC(=O)Cc3cccs3)n2)cc1C	–	15.8 µM (active)
O=C(Nc1ccccc1)c1ccc2c(c1)OCCCO2	–	3.16 µM (active)
COC(=O)c1ccccc1NC(=O)c1ccc(COc2ccccc2Cl)o1	-10.5% [at 46.1 µM]	–
CCNC(=S)N1CCN(S(=O)(=O)c2ccc(Cl)s2)CC1	-8.37%	–

— PubChem BioAssay AID540256 (National Center for Advancing Translational Sciences (NCATS), 2011)
